Where “and” joins values, the source holds several entries; their conditions need not be identical. Equal values may be shown once. Inconclusive results are not listed. Unmarked numbers belong to inactive results. Calls of active or inactive are those of the source. The call rests on the fitted dose curve; in most records, active means well fitted inhibition curve with a large enough effect; inconclusive means small, poorly fitted or top-dose-only effect; inactive means flat fitted curve, though single readings scatter.
Key:
CRL-7250 = normal cell line; experiment: Cytotoxic Profiling of Annotated Libraries Using Quantitative High-Throughput Screening (AID 1296008); settings: Five cell lines viability, CellTiter-Glo ATP luminescence, 48-72 h; max response: stronger effect = lower value
How it was run: (§1)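 Compounds were pin-transferred onto cells and incubated 48 or 72 hr at 37 degree Celsius, 95% humidity. CellTiter-Glo was added, plates sat 10 min at room temperature, then ATP-coupled luminescence was imaged as the viability read-out.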

HEK293 = experiment: as above; settings: Five cell lines viability, CellTiter-Glo ATP luminescence, 48-72 h; max response: stronger effect = lower value
How it was run: as §1

HaCat [1] = experiment: as above; settings: Five cell lines viability, CellTiter-Glo ATP luminescence, 48-72 h; max response: stronger effect = lower value
How it was run: as §1

KB-3-1 = experiment: as above; settings: Five cell lines viability, CellTiter-Glo ATP luminescence, 48-72 h; max response: stronger effect = lower value
How it was run: as §1

NIH3T3 = experiment: as above; settings: Five cell lines viability, CellTiter-Glo ATP luminescence, 48-72 h; max response: stronger effect = lower value
How it was run: as §1

MCC-13 = experiment: qHTS assay to identify novel small-molecules to repurpose for Merkel cell carcinoma treatment (AID 1296009); settings: MCC and control cell lines, CellTiter-Glo viability, 72 h; series mostly up to 46 µM
How it was run: (§2)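 Viability readout: ATP luminescence (CellTiter-Glo) after 72 hr drug exposure at 37 degree celsius. Dose-response format was 8 points for NPC and 11 points for MIPE; data normalized to in-plate controls.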

MCC-26 = experiment: as above; settings: MCC and control cell lines, CellTiter-Glo viability, 72 h; series mostly up to 46 µM
How it was run: as §2

MKL-1 = experiment: as above; settings: MCC and control cell lines, CellTiter-Glo viability, 72 h; series mostly up to 46 µM
How it was run: as §2

HACAT [2] = experiment: as above; settings: MCC and control cell lines, CellTiter-Glo viability, 72 h; series mostly up to 44.8 µM
How it was run: as §2
Further: nearly all actives have a fitted effect of over 60% in size.
On the % scale 0 is the no-effect control and ±100 the full control effect; potency means the concentration at half of the fitted maximal effect.

## CC=CC1=C(C(=O)O)N2C(=O)[C@H](NC(=O)[C@H](N)c3ccc(O)cc3)[C@@H]2SC1
CRL-7250
  max response: 1.71%
HEK293
  max response: -2.68%
HaCat [1]
  max response: -17%
KB-3-1
  max response: 1.31%
NIH3T3
  max response: 1.07%
MCC-13
  Potency: inactive
MCC-26
  Potency: inactive
MKL-1
  Potency: inactive

## C[C@H]1C[C@@H]2[C@@H]([C@@H](O)C[C@@]3(C)[C@H]2CC[C@]3(O)C(=O)CO)[C@@]2(C)C=CC(=O)C=C12
CRL-7250
  max response: -0.811%
HEK293
  max response: -9.41%
HaCat [1]
  max response: -11.8%
KB-3-1
  max response: -1.28% and 2.95%
NIH3T3
  outcome: inactive
MCC-13
  Potency: inactive
MKL-1
  Potency: inactive

## CC(C)c1cnn2c(NCc3ccccc3)cc(N[C@@H](CO)[C@H](O)CO)nc12
CRL-7250
  Potency: 0.296 µM (active)
HEK293
  Potency: 332 nM (active) and 1.03 µM (active)
HaCat [1]
  Potency: 469 nM (active) and 4.11 µM (active)
KB-3-1
  Potency: 0.731 µM (active)
NIH3T3
  Potency: 935 nM (active) and 3.66 µM (active)
MCC-13
  Potency: 1660 nM (active)
MCC-26
  Potency: 743 nM (active)

## CCOc1cc2ncc(C#N)c(Nc3ccc(F)c(Cl)c3)c2cc1NC(=O)C=CCN(C)C
CRL-7250
  Potency: 0.105 µM (active)
HEK293
  Potency: 1.87 µM (active)
HaCat [1]
  Potency: 16.6 nM (active)
KB-3-1
  Potency: 5.9 µM (active)
NIH3T3
  Potency: 1.48 µM (active)
MCC-13
  Potency: 23500 nM (active)
MCC-26
  Potency: 14800 nM (active)
MKL-1
  Potency: 14800 nM (active)

## O=C(O)Cn1nnc(-c2cc(N3CCC(Oc4cc(F)ccc4Br)CC3)no2)n1
CRL-7250
  max response: 1.84% and -2.26%
HEK293
  Potency: 1.18 µM (active) and 1.3 µM (active)
HaCat [1]
  outcome: inactive
KB-3-1
  Potency: 3.72 µM (active) and 2.31 µM (active)
HACAT [2]
  Potency: inactive
MCC-13
  Potency: inactive
MCC-26
  Potency: inactive
MKL-1
  Potency: inactive

## CC(=O)OCCN1C(=O)c2c(C)nc3ccc(S(=O)(=O)N4CCOCC4)cc3c2C1=O
CRL-7250
  max response: -12.8%
HEK293
  max response: -2.2%
HaCat [1]
  max response: 1.24%
KB-3-1
  outcome: inactive
NIH3T3
  max response: 2.81%
MCC-13
  Potency: inactive
MKL-1
  Potency: inactive

## CC(C)(C)OC(=O)Nc1ccc(-c2cc(C(=O)NCCCCCCC(=O)NO)no2)cc1
CRL-7250
  Potency: 16.6 µM (active)
HEK293
  Potency: 7.43 µM (active)
HaCat [1]
  Potency: 20900 nM (active)
KB-3-1
  Potency: 8.33 µM (active)
NIH3T3
  Potency: 14.8 µM (active)
MCC-13
  Potency: 11800 nM (active)
MCC-26
  Potency: 18700 nM (active)

## COc1cc2c(cc1-c1c(C)noc1C)ncc1[nH]c(=O)n([C@H](C)c3ccccn3)c12
CRL-7250
  Potency: 3.26 µM (active)
HEK293
  Potency: 5.26 µM (active) and 4.11 µM (active)
HaCat [1]
  max response: -12.8%
KB-3-1
  Potency: 16.6 µM (active)
NIH3T3
  Potency: 20.9 µM (active)
MCC-26
  Potency: 23500 nM (active)
MKL-1
  Potency: 18700 nM (active)

## CCc1c2c(nc3ccc(O)cc13)-c1cc3c(c(=O)n1C2)COC(=O)[C@]3(O)CC
CRL-7250
  Potency: 651 nM (active) and 2.64 µM (active)
HaCat [1]
  Potency: 58 nM (active) and 105 nM (active)
KB-3-1
  Potency: 291 nM (active) and 235 nM (active)
NIH3T3
  Potency: 0.731 µM (active)
MCC-13
  Potency: 29.6 nM (active)
MCC-26
  Potency: 37.2 nM (active)
MKL-1
  Potency: 11.8 nM (active)

## CC[C@@H]1C(=O)N(C)c2cnc(Nc3ccc(C(=O)NC4CCN(C)CC4)cc3OC)nc2N1C1CCCC1
CRL-7250
  Potency: 2.64 µM (active)
HaCat [1]
  Potency: 33.2 nM (active)
KB-3-1
  Potency: 0.0083 µM (active)
NIH3T3
  Potency: 1.87 µM (active)
MCC-13
  Potency: 662 nM (active)
MKL-1
  Potency: 23.5 nM (active)

## C=C1C(=CC=C2CCC[C@]3(C)[C@@H]([C@H](C)C=C[C@H](C)C(C)C)CC[C@@H]23)C[C@@H](O)C[C@@H]1O
CRL-7250
  max response: -0.207%
HaCat [1]
  outcome: inactive
KB-3-1
  outcome: inactive
HACAT [2]
  Potency: inactive
MCC-26
  Potency: 14800 nM (active)
MKL-1
  Potency: 1180 nM (active)
